Assay results reported in PubChem BioAssay AID1619 (SRMLSC, 2009).
The campaign covered roughly 220,000 compounds. About 830 (0.38%) were called active.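 How the source made its calls: active means compound inhibiting the enzyme by more than half at any dose during confirmatory dose-response retesting; inconclusive means strong single-dose inhibitors picked by rank but not retested; inactive means the rest.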 The list is a sample of the results. Measured potencies and affinities stand elsewhere.

The compounds below were run against Leucine aminopeptidase (Plasmodium falciparum (isolate 3D7)) (UniProt Q8IL11) (assay: P. falciparum M17LAP inhibitors, primary screen, biochemical, fluorogenic H-Leu-NHMec substrate, 1536-well (AID 1619;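 further: plate controls were full reaction with DMSO carrier for no effect and no enzyme background for full effect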)). Settings: recombinant M17LAP, H-Leu-NHMec fluorogenic kinetic assay; at 30 µM; stronger effect = higher value.
Chain of Leucine aminopeptidase (Plasmodium falciparum (isolate 3D7)) (Q8IL11 whole entry, looked up): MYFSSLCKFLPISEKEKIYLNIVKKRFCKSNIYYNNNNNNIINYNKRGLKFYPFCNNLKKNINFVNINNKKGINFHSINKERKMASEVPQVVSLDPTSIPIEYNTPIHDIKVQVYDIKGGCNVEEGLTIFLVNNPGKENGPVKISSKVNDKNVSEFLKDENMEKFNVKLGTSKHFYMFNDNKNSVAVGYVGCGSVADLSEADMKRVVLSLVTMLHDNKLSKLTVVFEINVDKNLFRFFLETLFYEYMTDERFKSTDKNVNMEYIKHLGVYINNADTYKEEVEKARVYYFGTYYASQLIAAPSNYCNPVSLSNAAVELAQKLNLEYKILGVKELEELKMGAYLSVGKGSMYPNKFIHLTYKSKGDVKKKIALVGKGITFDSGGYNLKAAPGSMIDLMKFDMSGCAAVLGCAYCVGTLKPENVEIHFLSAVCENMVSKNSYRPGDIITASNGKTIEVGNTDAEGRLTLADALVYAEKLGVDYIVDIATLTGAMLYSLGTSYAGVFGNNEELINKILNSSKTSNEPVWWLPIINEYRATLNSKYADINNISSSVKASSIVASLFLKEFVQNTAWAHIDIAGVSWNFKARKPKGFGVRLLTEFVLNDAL

inhibition, inactive:
Cc1nn(CC(=O)N2CC(=O)Nc3ccccc32)c(C)c1[N+](=O)[O-] 1.29%
CCOC(=O)c1sc(NC(=S)NC(=O)C2CCCC2)cc1C -3.81%
O=C(O)C1CCCN(S(=O)(=O)c2ccc(Br)s2)C1 (centres undefined) -0.9%
Cc1ccc(-c2nn(Cc3ccccc3)cc2/C=C/C(=O)O)cc1 38.8%
O=C(O)/C=C/c1cn(Cc2ccccc2)nc1-c1ccccc1 22.2%
O=C(O)/C=C/C(=O)Nc1ccc(Oc2ccccc2)cc1 -0.33%
O=C(O)/C=C\C(=O)Nc1ccc(Oc2ccccc2)cc1 15%
CCS(=O)(=O)N1CCC(C(=O)NCc2ccc(OC)cc2)CC1 5.05%
CCOC(=O)C1CCN(c2nc(-c3ccccc3)nc3c2oc2ccccc23)CC1 41.7%
CCC(C)[C@H](Nc1nc(-c2ccccc2)nc2c1oc1ccccc12)C(=O)O (some centres undefined) 51.5%
CCc1nc(N[C@H](C(=O)O)C(C)C)c2oc3ccccc3c2n1 3.02%
Cc1nc(SCC(=O)O)c2oc3ccccc3c2n1 1.07%
O=C(O)CSc1nc(-c2ccccc2)nc2c1oc1ccccc12 28.6%
NC(=O)C1CCN(c2nc(-c3ccccc3)nc3c2oc2ccccc23)CC1 -0.35%
COc1ccc(N=C2NC(=O)/C(=C/C=C/c3ccccc3)S2)cc1 3.51%
CCc1ccc(C2CC(c3ccc(Cl)cc3)n3nc(N)nc3N2)cc1 (centres undefined) -1.74%
CCC(CC)Nc1ccc(C(CC(N)=O)NC(=O)Cc2ccc(Br)cc2)cc1[N+](=O)[O-] (centres undefined) -4.54%
CN(C)c1ccnc2sc(C(=O)NCc3ccccc3)c(N)c12 -4.21%
Cc1ccc(NC(=O)CCC(=O)OCC(=O)c2ccc(Oc3ccc([N+](=O)[O-])cc3)cc2)c(C)c1 13.8%
CC(C)c1nnc(NC(=O)CSc2nnc(NC(=O)c3c(F)cccc3F)s2)s1 2.85%
COc1ccc(NC(=O)CSc2nnc(NC(=O)c3ccco3)s2)cc1 22.5%
Cc1cccc(C)c1NC(=O)CSc1nnc(NC(=O)c2ccccc2C(=O)O)s1 19.1%
O=C(CSc1nnc(NC(=O)c2ccco2)s1)Nc1ccc(F)cc1 -1.02%
C=CCn1cnc2sc(C(=O)Nc3ccccc3OC)c(C)c2c1=O 7.04%
Clc1ccc(-c2cc(COc3ccc4ccccc4c3)no2)cc1 -2.54%
COc1ccc(C(=O)CSc2nc(N)nc(SC)c2C#N)cc1 -5.8%
CCN1C(=O)/C(=C\c2ccc(-c3ccc([N+](=O)[O-])cc3OC)o2)SC1=Nc1cccc(C(=O)O)c1 28.7%
CN1C(=O)/C(=C/c2ccco2)SC1=Nc1ccc(N2CCOCC2)cc1 -4.86%
CCOC(=O)c1sc(-c2ccccn2)nc1C 10.5%
C/C(O)=C(\C#N)c1nc2ccccc2[nH]1 1.5%
CCN(CC)S(=O)(=O)c1ccc(Cl)c(NC(=O)CCCCl)c1 8.77%
NC(=O)C1CCN(C(=O)c2ccc(CS(=O)(=O)c3c(Cl)cccc3Cl)o2)CC1 1.58%
CCCCn1c(N)c(Br)c(=O)[nH]c1=O 10%
COc1cc(/C=N/NC(=O)CC2C(=O)NN=C2C)ccc1O (centres undefined) 10.4%
CCOc1cccc(/C=N/NC(=O)CC2C(=O)NN=C2C)c1O (centres undefined) 3.72%
COc1cc(OC)c(OC)cc1/C=N/NC(=O)CC1C(=O)NN=C1C (centres undefined) 53.3%
COc1ccc(OC)c(/C=N/NC(=O)CC2C(=O)NN=C2C)c1 (centres undefined) -164%
CCCn1c(C2CC(=O)N(c3ccc(C)cc3)C2)nc2ccccc21 (centres undefined) 4.53%
O=C(Nc1cccc(F)c1)/C(=C\c1cccnc1)NC(=O)c1cccs1 7.11%
CC1=C(C#N)C(=O)NC(=O)/C1=C\c1ccc(-c2cc(C)c(C)cc2[N+](=O)[O-])o1 24.2%
CC1=C(C#N)C(=O)NC(=O)/C1=C/c1ccc(-c2ccc(S(N)(=O)=O)cc2)o1 35.6%
CC(=O)c1c(O)cc(=O)n(-c2ccccc2)c1-c1ccc(Cl)cc1 -10.1%
CC(=O)c1c(O)cc(=O)n(-c2ccccc2)c1-c1ccc(C)cc1 0.53%
Cc1cccc(Nc2nnc(SCC(=O)c3ccc(Br)s3)s2)c1C 23%
CN(C(=O)CSc1nnc(-c2ccc(Cl)cc2)n1CC1CCCO1)C1CCS(=O)(=O)C1 (centres undefined) -0.82%
CSc1nc2nc(C)cc(-c3ccccc3)n2n1 -6.85%
Nc1nc2nc(-c3ccc(OCc4ccccc4)cc3)cc(C(F)(F)F)n2n1 -1.91%
COc1cc(C)nc2nc(SCc3ccccc3)nn12 -4.54%
COc1ccc(CNc2ncccn2)cc1OC -2.62%
COc1ccc(CNc2nc3nc(C)cc(C)n3n2)cc1OC 4.62%
Cc1cc(C)n2nc(SCc3ccccc3)nc2n1 -5.69%
CSc1nc2nc(-c3ccccc3)cc(C(F)(F)F)n2n1 -8.74%
Cc1nc2nc(COc3ccccc3)nn2c(C)c1Cl -4.07%
COC(=O)c1c(NC(=O)Cn2cnc([N+](=O)[O-])n2)sc2c1CCC(C)C2 (centres undefined) 1.07%
O=C(NC1CCN(Cc2ccccc2)CC1)C1CCN(c2nnc(-n3cccc3)s2)CC1 -1.52%
Nc1cc(C(F)(F)F)ccc1Nc1ccccc1 -4.7%
CCCCOC(=O)Nc1ccccc1C(=O)N1CCCC1 10.4%
CCOC(=O)C(C(=O)NCC1CCCO1)C1CCCCC1 (centres undefined) 5.23%
CCOC(=O)C1(O)CSc2nc3sc(C(=O)O)c(C)c3c(=O)n21 (centres undefined) -2.76%
COc1ccc(-c2noc(CN(C)Cc3ccc(C)o3)n2)cc1 1.39%
COc1cc([N+](=O)[O-])ccc1NC(=O)CN1CCN(C(=O)c2ccco2)CC1 17.7%
COc1cc2c(C(=O)N3CCN(c4cccc(Cl)c4)CC3)cn(CC(C)C)c(=O)c2cc1OC -4.76%
CC1(C)Cc2c(c(N3CCOCC3)nc3sc4c(N5CCOCC5)nnnc4c23)CS1 -1.05%
CCc1ccc(NC2=NCC(=O)N2c2ccc3c(c2)OCCO3)cc1 -5.16%
CCOC(=O)C1(CC2CC2)CCN(Cc2cn[nH]c2-c2cccc(F)c2)CC1 -3.31%
Cc1ccc(NC(=O)c2ccccc2OCC(=O)c2ccccc2)cc1 3.34%
O=C(Cc1cccs1)N/N=C/C(Cl)=C/c1ccccc1 -2.46%
O=C(Cc1ccc(Cl)cc1)N/N=C/c1c(Cl)cccc1Cl -10.8%
CC(/C=N/NC(=O)Cc1cccn1C)=C\c1ccccc1 32.7%
O=C(Cc1cc(=O)[nH][nH]1)N/N=C/c1c(Cl)cccc1Cl 47.6%
O=C(Cc1cc(=O)[nH][nH]1)N/N=C/C(Cl)=C/c1ccccc1 52.8%
CC(/C=N/NC(=O)Cc1cccs1)=C\c1ccccc1 -13.2%
O=C(CCCN1C(=O)c2cccc3cccc(c23)C1=O)NCCN1CCOCC1 4.16%
O=C(CCc1nnc(CCCCc2ccccc2)o1)NCc1cccc(F)c1 -1.09%
CCC(C)Oc1cc(-c2ccnc(Nc3cccc(Cl)c3)n2)ccn1 (centres undefined) 0.9%
CC(=O)Nc1ccc(S(=O)(=O)NCc2csc(-c3cccnc3)n2)cc1 5.75%
Cc1ccc(-c2cc(C(=O)Nc3ccc(S(=O)(=O)Nc4ncccn4)cc3)c3ccccc3n2)cc1 39.1%
CC(=O)NS(=O)(=O)c1ccc(NC(=O)c2cc(-c3ccc(C)c(C)c3)nc3ccccc23)cc1 -0.01%
CC(=O)NS(=O)(=O)c1ccc(NC(=O)c2cc(-c3cccs3)nc3ccccc23)cc1 16.1%
Cc1ccc(-c2cc(C(=O)Nc3ccc(S(=O)(=O)Nc4nc(C)cc(C)n4)cc3)c3ccccc3n2)cc1 -0.85%
COc1ccc2c(c1)nc(SCC(=O)c1ccc(Br)s1)n2C 43.5%
COc1ccc(C(O)P(=O)(O)CCc2ccccc2)cc1 (centres undefined) 21.7%
CCOC(=O)CCP(=O)(O)C(O)c1ccccc1 (centres undefined) 11.7%
O=C1OC(c2ccccc2)=C/C1=C\N1CCOCC1 8.13%
CC(C)[C@H](NC(=O)c1ccccc1)C(=O)OCC(=O)N1CCc2ccccc2C1 10.5%
COc1ccc(NC(=O)c2ccc(-n3cccn3)c([N+](=O)[O-])c2)cc1 1.4%
O=C(CCCOc1ccccc1)n1nnc2ccccc21 -0.57%
O=C(CCCOc1ccc(Cl)cc1Cl)n1nnc2ccccc21 69.2%
CN1CCN(C(=O)/C=C/c2ccc3c(c2)OCO3)CC1 6.85%
COc1ccc(-n2c(=O)c3c4c(sc3n(CC(=O)NC3CCCC3)c2=O)CCCC4)c(OC)c1 0%
COc1cc(NC(=O)Cc2cccs2)c(C(=O)O)cc1OC 4.5%
Cc1c(Cl)cccc1NC(CC(=O)c1ccccc1)C(=O)O (centres undefined) 49.4%
O=C(CC(Nc1ccccc1Cl)C(=O)O)c1ccccc1 (centres undefined) 19.8%
O=C(CCCN1C(=O)c2ccccc2C1=O)Nc1nncs1 0.65%
